Values joined by “and” are separate entries in the source; they are usually repeats but may differ in a detail not shown here. Identical values can stand only once. Inconclusive results are not listed. Entries that show only a call come without a potency. More than one record can exist for a structure, and the calls need not agree. Active and inactive are the calls of the source. Unless noted, the call rests on the fitted dose curve; in most records, active means well fitted curve in the direction sought with a large enough effect in the repeat runs; inconclusive means weak or mixed curves; inactive means no such curve, though single readings can be large; an effect the other way counts as inactive or inconclusive.
Key:
[1] = qHTS assay to identify small molecule agonists of the RXR signaling pathway - cell viability counter screen (AID 1159529);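 further: HEK 293T cells carrying an RXR-alpha UAS beta-lactamase reporter; series mostly up to about 77 µM; nearly all actives have a fitted effect of over 50% in size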
Method in brief: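 Same-well viability check after the LiveBLAzer FRET read: CellTiter-Glo added, luminescence measured after 30 min at room temperature. Reporter HEK 293T cells had been treated with compounds for 16 hr following a 5 hr preincubation.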

[2] = qHTS assay to identify small molecule antagonists of the retinoid acid receptor (RAR) signaling pathway - cell viability counter screen (AID 1159551); further: nearly all actives have a fitted effect of over 35% in size
Method in brief: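 Viability of C3RL4 cells is quantified from ATP by luminescence after 6 h treatment at 37 C with compounds and 1 uM retinol.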

[3] = qHTS assay to identify small molecule antagonists of the retinoic acid receptor (RAR) signaling pathway (AID 1159552; further: nearly all actives have a fitted effect of over 50% in size; further: potency means the concentration at half of the fitted maximal effect)
Method in brief: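 Readout: luciferase luminescence, 30 min post-reagent at RT. Setup: C3RL4 RARE reporter cells, compounds plus retinol 1 uM final, 6 hr incubation at 37 C and 5% CO2.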

[4] = qHTS assay to identify small molecule agonists of the retinoic acid receptor (RAR) signaling pathway (AID 1159553); further: potency means the concentration at half of the fitted maximal effect
Method in brief: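 Compounds dissolved in DMSO were pinned onto C3RL4 cells seeded the previous day, and plates were held 6 hr at 37 C. RARE-driven luciferase output was then read by luminescence.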

[5] = qHTS assay to identify small molecule antagonists of the estrogen related receptor (ERR) signaling pathway from Tox21 library - cell viability counter screen (AID 1224834); further: nearly all actives have a fitted effect of over 30% in size
Method in brief: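 In this quantitative HTS format, ERR cells receive compounds in DMSO and are incubated for 17.5 h at 37 C. Live-cell protease activity is then detected with CellTiter-Fluor.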

[6] = target: Luciferin 4-monooxygenase (Photinus pyralis) (UniProt P08659); test: qHTS assay to identify small molecule inhibitors of firefly luciferase (AID 1224835); further: nearly all actives have a fitted effect of over 25% in size; further: potency means the concentration at half of the fitted maximal effect
Method in brief: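 Inhibition of purified Photinus luciferase is measured by luminescence. Substrate levels (D-luciferin, ATP) sit at their KM values. Each compound is tested in a concentration series.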

[7] = qHTS assay to identify small molecule agonists of the constitutive androstane receptor (CAR) signaling pathway - cell viability counter screen (AID 1224836); further: series mostly up to about 92 µM; nearly all actives have a fitted effect of over 45% in size
Method in brief: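 Compound titrations (15 concentrations) went onto HepG2-CYP2B6-hCAR cells 4 h after seeding, alongside PK11195 at a final 0.75 uM; a 23 h, 37 C/5% CO2 incubation preceded CellTiter-Fluor viability measurement.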

[8] = qHTS assay to identify small molecule antagonists of the constitutive androstane receptor (CAR) signaling pathway - cell viability counter screen (AID 1224837); further: series mostly up to about 92 µM; nearly all actives have a fitted effect of over 45% in size
Method in brief: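 In quantitative HTS format, compounds at 15 concentrations were applied to HepG2 cells double-transfected with hCAR and CYP2B6-2.2kb under 50 nM CITCO stimulation; live-cell protease activity was read after 23 hr via CellTiter-Fluor.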

[9] = target: Nuclear receptor subfamily 1 group I member 3 (Homo sapiens) (UniProt Q14994); test: qHTS assay to identify small molecule antagonists of the constitutive androstane receptor (CAR) signaling pathway (AID 1224838); further: nearly all actives have a fitted effect of over 40% in size
Method in brief: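 CITCO-stimulated (50 nM final) HepG2 cells stably transfected with hCAR and CYP2B6-2.2kb luciferase were exposed to compounds at 15 concentrations for 24 h at 37 C/5% CO2. A luciferase reagent was added and luminescence recorded after 30 min.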

[10] = qHTS assay to identify small molecule antagonists of the estrogen related receptor signaling pathway with the pleiotropic PPARgamma coactivator (PGC) from Tox21 10K library - cell viability counter screen (AID 1224840; active means well fitted cell-killing curve with a large enough effect in the repeat runs, not every such curve was filed as active; further: nearly all actives have a fitted effect of over 40% in size)
Method in brief: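 Viability counter screen, PGC/ERR cells: 17.5 h compound exposure at 37 C, CellTiter-Fluor fluorescence endpoint.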

[11] = target: Thyrotropin receptor (Homo sapiens) (UniProt P16473); test: qHTS assay to identify small molecule agonists of the thyroid stimulating hormone receptor (TSHR) signaling pathway (AID 1224843; calls by dose curve; further: nearly all actives have a fitted effect of over 45% in size; further: potency means the concentration at half of the fitted maximal effect)
Method in brief: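 A cell-based cAMP HTRF format was run in TSHR-transfected HEK293 cells, 800 per well. Treatment: 30 min, room temperature. Detection: 1 h with labelled cAMP and anti-cAMP cryptate. Concentration-response over 15 points, three replicates.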

[12] = target: Nuclear receptor subfamily 1 group I member 3 (Homo sapiens) (UniProt Q14994); test: qHTS assay to identify small molecule agonists of the constitutive androstane receptor (CAR) signaling pathway (AID 1224839); further: nearly all actives have a fitted effect of over 15% in size; further: potency means the concentration at half of the fitted maximal effect
Method in brief: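 In this screen, CAR-driven CYP2B6 promoter activity is measured by luminescence in HepG2-CYP2B6-hCAR cells after 24 h with test compounds and 0.75 uM PK11195 (final concentration).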

[13] = qHTS assay to identify small molecule antagonists of the estrogen related receptor signaling pathway with the pleiotropic PPARgamma coactivator (PGC) from Tox21 10K library (AID 1224841; call rule not given here; further: series mostly up to about 92 µM; actives are mostly falling curves and most rising ones were filed inactive; nearly all actives have a fitted effect of over 50% in size)
Method in brief: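 In the PGC/ERR line, DMSO solutions of test chemicals are pin-delivered to 2,000 cells/well six hours after dispensing. Following eighteen hours' incubation, One-Glo reagent is added and luminescence recorded.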

[14] = qHTS assay to identify small molecule agonists of the estrogen related receptor signaling pathway with the pleiotropic PPARgamma coactivator (PGC) from Tox21 10K library (AID 1224842); further: nearly all actives have a fitted effect of over 15% in size
Method in brief: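 Luminescence from One-Glo (30 min, room temperature) measured after PGC/ERR cells had 18 h at 37 C with pinned compound (23 nL in DMSO). Cells had been seeded at 2,000 per well and pre-incubated 6 h.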

Sequence of Nuclear receptor subfamily 1 group I member 3 (Homo sapiens) (Q14994 whole entry, looked up): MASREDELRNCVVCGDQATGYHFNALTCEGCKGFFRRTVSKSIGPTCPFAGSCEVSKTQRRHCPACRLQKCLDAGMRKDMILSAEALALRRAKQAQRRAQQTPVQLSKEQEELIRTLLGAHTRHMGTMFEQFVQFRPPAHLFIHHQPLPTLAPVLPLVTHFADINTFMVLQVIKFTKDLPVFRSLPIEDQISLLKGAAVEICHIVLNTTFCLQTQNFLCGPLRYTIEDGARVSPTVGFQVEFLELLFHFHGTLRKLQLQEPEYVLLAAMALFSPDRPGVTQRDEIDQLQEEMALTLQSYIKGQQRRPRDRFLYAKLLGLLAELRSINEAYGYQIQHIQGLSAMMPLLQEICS
Sequence of Thyrotropin receptor (Homo sapiens) (P16473 whole entry, looked up): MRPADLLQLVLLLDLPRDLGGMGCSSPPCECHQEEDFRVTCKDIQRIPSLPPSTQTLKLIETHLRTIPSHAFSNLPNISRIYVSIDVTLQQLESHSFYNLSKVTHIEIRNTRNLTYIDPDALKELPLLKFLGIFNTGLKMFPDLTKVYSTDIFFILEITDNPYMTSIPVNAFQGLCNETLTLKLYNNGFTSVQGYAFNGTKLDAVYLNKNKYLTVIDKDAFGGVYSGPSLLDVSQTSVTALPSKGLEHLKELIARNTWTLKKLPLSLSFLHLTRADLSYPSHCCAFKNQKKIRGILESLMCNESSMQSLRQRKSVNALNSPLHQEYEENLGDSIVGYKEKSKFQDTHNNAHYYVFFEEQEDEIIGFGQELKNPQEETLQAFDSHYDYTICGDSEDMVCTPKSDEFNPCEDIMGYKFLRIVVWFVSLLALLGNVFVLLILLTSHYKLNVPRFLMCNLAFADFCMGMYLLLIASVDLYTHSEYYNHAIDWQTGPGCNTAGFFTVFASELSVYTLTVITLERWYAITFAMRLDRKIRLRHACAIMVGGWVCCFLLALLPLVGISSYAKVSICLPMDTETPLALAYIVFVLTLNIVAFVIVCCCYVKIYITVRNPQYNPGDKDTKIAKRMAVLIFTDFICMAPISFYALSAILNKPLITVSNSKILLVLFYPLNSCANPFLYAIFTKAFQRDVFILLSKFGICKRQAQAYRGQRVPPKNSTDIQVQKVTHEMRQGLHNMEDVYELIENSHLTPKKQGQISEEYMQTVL
Sequence of Luciferin 4-monooxygenase (Photinus pyralis) (P08659 whole entry, looked up): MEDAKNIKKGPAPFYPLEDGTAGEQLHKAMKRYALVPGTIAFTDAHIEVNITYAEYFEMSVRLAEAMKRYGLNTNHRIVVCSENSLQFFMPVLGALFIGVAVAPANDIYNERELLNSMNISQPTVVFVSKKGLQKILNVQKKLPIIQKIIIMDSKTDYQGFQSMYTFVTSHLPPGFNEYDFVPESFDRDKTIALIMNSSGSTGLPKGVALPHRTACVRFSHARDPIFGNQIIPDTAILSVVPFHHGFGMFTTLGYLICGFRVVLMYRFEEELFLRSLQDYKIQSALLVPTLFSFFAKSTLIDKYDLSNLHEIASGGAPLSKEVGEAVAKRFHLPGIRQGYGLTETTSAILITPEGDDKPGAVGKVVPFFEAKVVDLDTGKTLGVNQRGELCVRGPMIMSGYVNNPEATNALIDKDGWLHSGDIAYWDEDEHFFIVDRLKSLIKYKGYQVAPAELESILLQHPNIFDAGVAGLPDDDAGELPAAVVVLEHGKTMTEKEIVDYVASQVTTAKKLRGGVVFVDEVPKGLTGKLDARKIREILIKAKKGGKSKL

SMILES	Potency [1]	Potency [2]	Potency [3]	Potency [4]	Potency [5]	Potency [6]	Potency [7]	Potency [8]	Potency [9]	Potency [10]	Potency [11]	Potency [12]	Potency [13]	Potency [14]
CC(C)(C)C(=O)C(Cl)Cl	inactive	inactive	inactive	inactive	inactive	inactive	inactive	inactive	inactive	inactive	inactive			
CON(C)C(=O)Nc1ccc(Br)c(Cl)c1	inactive	inactive	inactive	21.7 µM (active)	inactive	39.9 µM (active)	inactive	inactive			inactive	48.6 µM (active)	inactive	inactive
CCOP(=O)(CN(CCO)CCO)OCC	inactive	inactive	inactive	inactive	inactive	inactive	inactive	inactive		inactive	inactive			
O=C(O)CBr	inactive	inactive	inactive	inactive	inactive	inactive	inactive	inactive			inactive		inactive	inactive
CCOC(=O)c1ncn2c1CN(C)C(=O)c1c(I)cccc1-2	inactive	inactive	inactive	inactive	inactive	inactive	inactive	inactive			inactive			
ClC1=C(Cl)C2(Cl)C(CBr)CC1(Cl)C2(Cl)Cl (stereo not drawn)	inactive	inactive	54.5 µM (active) and inactive	inactive	inactive	inactive	inactive	inactive		inactive	4.33 µM (active) and 10.6 µM (active)			
O=C1CCCCC1Cl (stereo not drawn)	inactive	inactive	inactive	inactive	inactive	inactive	inactive	inactive		inactive	inactive			
N[C@@H]1C[C@H]1c1ccccc1	inactive	inactive	inactive	inactive	inactive	inactive	inactive	inactive		inactive	inactive			
CNC(=O)Oc1cc(C)c(N(C)C)c(C)c1	inactive	inactive	inactive	inactive	inactive	inactive	inactive	inactive					inactive	inactive
Clc1ccc(C(Cl)(Cl)Cl)cn1	inactive	inactive	inactive	inactive	inactive	inactive	inactive	inactive			inactive			
CC(C)(C)NC[C@H](O)c1ccc(O)cc1Cl	inactive	inactive	inactive	inactive	inactive	inactive	inactive	inactive		inactive	8.4 nM (active)		inactive	inactive
CN1COCN(Cc2cnc(Cl)s2)/C1=N\[N+](=O)[O-]	inactive	inactive	inactive	inactive	inactive	inactive	inactive	inactive		inactive	inactive			
NC(=O)OCCCc1ccccc1	inactive	inactive	inactive	inactive	inactive	inactive	inactive	inactive		inactive	inactive			
C=C1CC[C@@]2(O)[C@H]3Cc4ccc(O)c5c4[C@@]2(CCN3CC2CC2)[C@H]1O5	inactive	inactive	inactive	inactive	inactive	inactive	inactive	inactive		inactive	inactive		inactive	inactive
CCOC(=O)N(C)N=O	inactive	inactive	inactive	inactive	inactive	inactive	inactive	inactive		inactive	inactive		inactive	inactive
N[C@@H](Cc1ccc(Oc2cc(I)c(O)c(I)c2)c(I)c1)C(=O)O	inactive	inactive	inactive	inactive	inactive	inactive	inactive		inactive	inactive		inactive		
COC(=O)[C@@H](N)CCCN/C(N)=N/[N+](=O)[O-]	inactive	inactive	inactive	inactive	inactive	inactive	inactive	inactive		inactive	inactive			

Source: PubChem BioAssay (Tox21)
